# In PubChem BioAssay (EPA / NIEHS):
# Activity calls are given as the source filed them. The calls were made as follows: active = hit-call score of the fitted dose curve at least 0.9, where 1 is the maximum; inactive = score below 0.9.
# Molecular target: CCAAT/enhancer-binding protein beta (Homo sapiens) (UniProt P17676)
# Assay: ATG_C_EBP_CIS: Attagene CIS-FACTORIAL HepG2 Assay for human CCAAT/Enhancer Binding Protein (C/EBP) beta (AID 2282927)
# Details: HepG2 Attagene cis-factorial transcription factor reporter; actives raise or lower the signal
# Procedure: ATG_CIS is a cell-based, multiplexed-readout assay that uses HepG2, a human liver cell line, with measurements taken at 24 hours after chemical dosing in a 24-well plate.ATG_C_EBP_CIS is one of 52 assay component(s) measured or calculated from the ATG_CIS assay. It is designed to make measurements of mRNA induction, a form of inducible reporter, as detected with fluorescence intensity signals by Reverse transcription polymerase chain reaction (RT-PCR) and Capillary electrophoresis technology.Data from the assay component ATG_C_EBP_CIS was analyzed into 1 assay endpoint. This assay endpoint, ATG_C_EBP_CIS, was analyzed with bidirectional fitting relative to DMSO as the negative control and baseline of activity. Using a type of inducible reporter, measures of mRNA for gain or loss-of-signal activity can be used to understand the reporter gene at the transcription factor-level as they relate to the gene CEBPB. Furthermore, this assay endpoint can be referred to as a primary readout, because this assay has produced multiple assay endpoints where this one serves a reporter gene function. To generalize the intended target to other relatable targets, this assay endpoint is annotated to the dna binding intended target family, where the subfamily is basic leucine zipper.
# Human liver HepG2 cells are transiently transfected with multiple reporter transcription units (MRTUs) in 6-well plates using FuGene 6 reagent (Roche; 3 ml FuGene/1 mg DNA). The MRTU constructs are regulated by a cis-regulating element (promoter). […] A major difference between the CIS and TRANS system is that in CIS activities of endogenous TFs are measured, whereas the TRANS assay evaluates changes in activities of exogenous, chimeric NR-Gal4 proteins. […] At the end of 24 hour incubation, total RNA was isolated using TriZol reagent (Invitrogen). The isolated RNA is then reverse-transcribed using oligo(dT) primer and Mo-MLV reverse transcriptase (Invitrogen) with DNAse I (Ambion) treatment for 30 min. The one-tenth of the produced cDNA was amplified by PCR using Taq DNA polymerase (Invitrogen) and two reporter sequence-specific primers. The PCR products were fluorescently labeled by primer extension with 6-arboxyfluorescein (6-FAM) 5'-labeled reporter sequence-specific primer (2 min at 95 C, 20 s at 68 C and 10 min at 72 C) and these products were digested with 5U of HpaI (New England Biolabs) for 2h at 37 C. The fragments were purified using Qiaquick PCR columns (Qiagen), analyzed on an ABI 3130xL genetic analyzer (Applied Biosystems) with peak positions identified by using a set of X-rhodamine (ROX)-labeled MapMarker1000 molecular weight standards (BioVentures). The raw capillary electrophoresis data was processed using Attagraph software (Attagene).
# Chain of CCAAT/enhancer-binding protein beta (Homo sapiens) (P17676 whole entry, looked up): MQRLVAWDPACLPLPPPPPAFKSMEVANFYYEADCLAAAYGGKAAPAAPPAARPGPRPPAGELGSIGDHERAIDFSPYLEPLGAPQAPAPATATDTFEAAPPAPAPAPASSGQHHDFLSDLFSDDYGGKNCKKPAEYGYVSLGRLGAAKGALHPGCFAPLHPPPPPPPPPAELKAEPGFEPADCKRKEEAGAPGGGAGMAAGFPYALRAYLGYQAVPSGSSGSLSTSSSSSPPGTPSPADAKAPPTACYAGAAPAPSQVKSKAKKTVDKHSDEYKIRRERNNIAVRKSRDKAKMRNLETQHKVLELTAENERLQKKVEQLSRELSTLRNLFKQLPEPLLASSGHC
Structure (SMILES),outcome,AC50
CC(C)(C)c1ccc(OC2CCCCC2O)cc1 (stereo not given),inactive,
C=C(C)C(=O)OCC(F)(F)C(F)(F)C(F)(F)C(F)(F)C(F)(F)C(F)(F)C(F)(F)F,inactive,
c1ccc(-c2ccccc2-c2ccccc2)cc1,inactive,
CCCCCCCCCCCCCCCC[N+](C)(C)Cc1ccccc1,inactive,
FC(F)(F)C(F)(F)C(F)(F)C(F)(F)C(F)(F)C(F)(F)CCS,inactive,
CCCCCCCOC(=O)c1ccccc1C(=O)OCCCCCCC,inactive,
O=C(O)C(F)(F)C(F)(F)C(F)F,inactive,
C#C[C@]1(O)CC[C@H]2[C@@H]3CCc4cc(OC)ccc4[C@H]3CC[C@@]21C,inactive,
O=C(O)C(F)(F)C(F)(F)C(F)(F)C(F)(F)C(F)(F)C(F)(F)C(F)(F)C(F)(F)C(F)(F)C(F)(F)C(F)(F)C(F)(F)F,inactive,
CC(C)=CCCC(C)CCOC(=O)C(C)C (stereo not given),inactive,
CNC(=S)NC,inactive,
FC(F)(F)C(F)(F)C(F)(F)C(F)(F)C(F)(F)C(F)(F)CC1CO1 (stereo not given),inactive,
Cc1cccc(N(C)C)c1,inactive,
OCC(F)(F)C(F)(F)C(F)(F)C(F)(F)C(F)(F)C(F)(F)F,,204 µM (active)
Nc1cc(Cl)c(N)c(Cl)c1,inactive,
O=C(CC(=O)C(F)(F)C(F)(F)F)C(F)(F)F,inactive,
FC1CC(F)(F)C(F)(F)C1(F)F (stereo not given),inactive,
CC(Cc1ccc(O)c(O)c1)C(C)Cc1ccc(O)c(O)c1 (stereo not given),inactive,
OC[C@@H](O)[C@@H](O)[C@H](O)[C@@H](O)CO,inactive,
O=C(O)C=C(C(F)(F)F)C(F)(F)F,inactive,

Structure (SMILES),outcome,AC50
C=CC(=O)OCC(F)(F)C(F)(F)C(F)(F)C(F)(F)COC(=O)C=C,,50 µM (active)
CCc1ccc(C(c2ccc(CC)cc2)C(Cl)Cl)cc1,inactive,
C1COCCN1,inactive,
OCCCC(F)(F)C(F)(F)C(F)(F)C(F)(F)C(F)(F)C(F)(F)C(F)(F)F,inactive,
FC(F)(F)C(F)(F)C(F)(F)C(F)(F)C(F)(F)C(F)(F)C(F)(F)C(F)(F)F,inactive,
N=C(N)C(F)(F)C(F)(F)C(F)(F)C(F)(F)C(F)(F)C(F)(F)C(F)(F)F,,111 µM (active)
Cc1cc(C)cc(O)c1,inactive,
FC(F)(F)C(F)(F)CNCC(F)(F)C(F)(F)F,inactive,
O=C(O)C(F)(F)C(F)(F)C(F)(F)C(F)(F)C(F)(F)C(F)(F)C(F)(F)C(F)(F)C(F)(F)C(F)(F)C(F)(F)C(F)(F)C(F)(F)F,inactive,
COC(OC(C)=O)c1ccccc1 (stereo not given),inactive,
FC(F)(F)C(F)(F)C(F)(F)C(F)(F)C(F)(F)C(F)(F)C(F)(F)Br,inactive,
FC(F)(F)C(F)(F)C(F)(F)CI,inactive,
C=CC(F)(F)C(F)(F)C(F)(F)C(F)(F)C(F)(F)C(F)(F)C(F)(F)C(F)(F)C=C,inactive,
O=C(O)C(F)(F)C(F)(F)C(F)(F)C(F)(F)F,inactive,
CC(C)OC(=O)c1ccccc1C(=O)OC(C)C,inactive,
O=C(O)C(F)(OC(F)(F)C(F)(OC(F)(F)C(F)(F)C(F)(F)F)C(F)(F)F)C(F)(F)F (stereo not given),inactive,
O=C(O)C(F)(F)C(F)(F)C(F)(F)F,inactive,
FC(F)(F)C(F)(F)C(F)(F)C(F)(F)C(F)(F)C(F)(F)C(F)(F)I,inactive,
O=S(=O)(OCCOC(F)(F)F)C(F)(F)F,inactive,
FC(F)(I)C(F)(F)C(F)(F)C(F)(F)I,inactive,
